This is part of a sample that, as a whole, favours compounds with a hit. Of some 83,000 tested, about 20% had one in any assay.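 Note: values are percent growth. 100 is the growth of untreated cells, values between 100 and 0 indicate rising inhibition; between -100 and 0 indicates cell death.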 A number with no mark means an inactive call. Activity calls are given as the source filed them. How the source made its calls: active means growth percent below 10; inactive means the rest.
System: HL-60(TB) leukemia
Test: NCI-60 one-dose screen, 48 h (100 = growth as untreated, 0 = no growth, -100 = all killed)
Settings: 10 µM unless noted

| Compound | growth |
| --- | --- |
| COc1cccc(-c2nn(-c3ccccc3)cc2-c2ccnc(NCCNS(=O)(=O)c3ccc(Cl)cc3)c2)c1 | 7.06% (active) |
| COc1ccc(S(=O)(=O)NCCNc2nccc(-c3c(-c4cccc([N+](=O)[O-])c4)nc4sccn34)n2)cc1 | 110% |
| COc1cc(C(=O)/C=C/c2c(-c3ccc(F)cc3)nc3sccn23)cc(OC)c1OC | 32% |
| O=C(/C=C/c1cccc([N+](=O)[O-])c1)c1ccc(Nc2nc(N3CCCCC3)nc(N3CCCCC3)n2)cc1 | 79.4% |
| O=C1NC(=O)C(c2ccccc2)(c2ccccc2)N1Cc1cn(-c2c3ccccc3nc3ccccc23)nn1 | 73.3% |
| Nc1c(C(=O)Nc2ccccc2)sc2nc3c(cc12)CN(C(=O)OCc1ccccc1)CC3 | 17.1% |
| CC(C)C(=O)Nc1ccc(-c2nc(-c3cccc(OCCN4CCOCC4)c3)c(-c3ccnc(Br)c3)[nH]2)cc1 | -28.5% (active) |
| COc1ccc(-c2c(-c3ccccc3)noc2N)cc1OC | 95.2% |
| CCCCCCCCCCCCCCCC1=NCCN1 | -15.6% (active) |
| CCN(CC)CCCNc1nc2ccccc2c2c(=O)c3cc(Cl)ccc3sc12 | 64.5% |
| Fc1ccc(Cn2cc(CSc3nc4ccccc4o3)nn2)cc1 | 104% |
| CC1SC(c2ccc(N(C)C)cc2)N(NC(=O)C(O)(c2ccccc2)c2ccccc2)C1=O (stereo not given) | 84.2% |
| O=C1NC(=O)C(c2ccc(Cl)cc2Cl)N1 (stereo not given) | 107% |
| CCN1CCC[C@H]1c1cc(O)c2c(c1OC)C[C@H]1C[C@H]3[C@H](N)C(=O)C(C(N)=O)=C(O)[C@@]3(O)C(=O)C1=C2O | -49.2% (active) |
| Oc1[nH]c2ccccc2c1/C=c1/ccc2c(c1)N=C(c1cc(F)cc(F)c1)N=2 | 54.2% |
| COc1ccc(C(=O)CCC(=O)O)cc1 | 98.6% |
| C=C(CN=[N+]=[N-])[C@@H]1CC[C@]2(C)[C@H](CC[C@@H]3[C@H]4[C@H]5OC(=O)[C@@]4(CCC5(C)C)CC[C@]32C)[C@@]1(C)CCC#N | 22.7% [100 µM] |
| O=S(=O)(Nc1ccc2ccccc2c1)c1ccc(-c2cnc(C3CC3)o2)cc1 | -28% (active) |
| CCN1CCN(c2cc(C)nc(NCc3cc(Nc4ccnc5cc(Cl)ccc45)ccc3F)n2)CC1 | 95.7% |
| COc1cc2c(c(OC)c1OC)C(=O)N[C@@H]1[C@@H](O)[C@@H](O)[C@H](O)C[C@@H]21 | 99.3% |

| Compound | growth |
| --- | --- |
| O=C(NCc1ccccc1)C1CN(c2ccc(Cl)cc2)N(c2ccc(Cl)cc2)C1=O (stereo not given) | 81.7% |
| O=C1c2cccc3cccc(c23)C(=O)N1C/C=C/c1ccc2c3c(cccc13)C(=O)N(CCO)C2=O | 94.2% |
| CC1(c2ccccc2)CO1 (stereo not given) | 105% |
| CCOC(=O)Nc1cc(-c2ccc(C)c(NS(C)(=O)=O)c2)nn2c(C)nnc12 | 10.8% |
| Nc1nc2ccccc2c2c(=O)c3cc(Cl)ccc3sc12 | 103% |
| O=C(CC(=O)Nc1cccc(C(=O)O)c1)Nc1cccc(C(=O)O)c1 | 113% |
| N=C(N)c1ccc(OCCCCCCCCCCOc2ccc(C(=N)N)cc2)cc1 | -70.1% (active) |
| CCCc1cccc(CCC)c1O | 105% |
| C=CCn1c(SCC(=O)Nc2ccc(C(=O)/C=C/c3ccc(OC)cc3)cc2)nnc1-c1ccccc1 | 88.5% |
| CN1CCCC1=Nc1ccccc1 | 93.3% |
| Cc1cc2nc3cc(C)c(N)cc3[n+](-c3ccccc3)c2cc1N | 63.3% |
| O=C1/C=C/[C@@H](O)[C@@H]2C[C@@H](O)C[C@H]2/C=C/CCC[C@H](C(F)(F)F)O1 | -32.7% (active) |
| CCOC(=O)c1c(Cl)c2c(n1Cc1ccccc1)-c1oncc1CCC2 | 25.7% |
| N=C(N)c1ccc(-c2ccc(-c3cc(Cl)cc(Cl)c3)s2)nc1 | -7.02% (active) |
| COc1cc(-c2csc(NC(=O)c3cc(F)cc(C(F)(F)F)c3)n2)cc(OC)c1OC | 14% |
| C[C@]12CC[C@@H]3c4ccc(O)c([N+](=O)[O-])c4CC[C@H]3[C@@H]1CC[C@@H]2NS(=O)(=O)c1ccc(C(F)(F)F)cc1 | -11.6% (active) |
| CN(C)c1ccc(-c2ccc3[nH]c(=O)nc(-c4ccccc4)c3c2)cn1 | 3.35% (active) |
| COc1ccc(/C=c2/c(=O)[nH]c3nc4sc(C)c(C)c4c(=O)n23)cc1 | 71.8% |
| CC/C=C\C/C=C\C[C@H]1C/C=C2/C(=O)C=C[C@@H]2C/C=C\CCC(=O)O1 | 1.1% (active) |
| CCOc1ccc(NC(=O)Nc2cc(C(C)C)ccc2C)cc1 | 95.2% |
